Values joined by “and” are separate entries in the source; they are usually repeats but may differ in a detail not shown here. Identical values can stand only once. Among all 5,500 compounds or so, about 2,000 (36%) were called active. Inconclusive results (about 18%) are left out. No stated cut-off is given here; in the data, active means normalized growth mostly below about 0.91 (no sharp cut-off); inconclusive means no clear call, values can overlap the other calls; inactive means mostly above about 0.92. Some of the results follow.
Test: chemical genetic growth profiling, strain panel (AID 1159580);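 further: tested at 20 µM; growth read once vehicle control cultures reached saturation at 30 °C; 1 = growth at the plate median or of vehicle wells; lower values mean less growth of the strain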
Details: S. cerevisiae deletion strains, growth OD

Measured: normalized growth

CC(C(=O)O)c1cccc(C(=O)c2ccccc2)c1 (stereo not drawn)
inactive: locus YAL013W, strain DEP1, active compounds read low 1.01 | locus YAL021C, strain ccr4, active compounds read low 0.995 | locus YAL026C, strain drs2, active compounds read low 0.981 | locus YAL030W, strain snc1, active compounds read low 0.997 | locus YAL040C, strain CLN3, active compounds read low 1 | locus YBL061C, strain skt5, active compounds read low 0.998 | locus YBR009C, strain hhf1, active compounds read low 0.979 | locus YBR021W, strain FUR4, active compounds read low 1.01 | locus YBR023C, strain chs3, active compounds read low 0.985 | locus YBR171W, strain sec66, active compounds read low 0.98 | locus YBR229C, strain ROT2, active compounds read low 1 | locus YBR231C, strain swc5, active compounds read low 1 | locus YBR279W, strain paf1, active compounds read low 0.972 | locus YCL011C, strain gbp2, active compounds read low 0.991 | locus YCL016C, strain dcc1, active compounds read low 0.969 | locus YCL029C, strain bik1, active compounds read low 0.962 | locus YCL061C, strain MRC1 (second series), active compounds read low 1.01 | locus YCL069W, strain vba3, active compounds read low 0.983 | locus YCR088W, strain abp1, active compounds read low 0.989 | locus YDL005C, strain med2, active compounds read low 0.98 | locus YDL035C, strain GPR1, active compounds read low 1 | locus YDL040C, strain nat1, active compounds read low 0.986 | locus YDL074C, strain BRE1, active compounds read low 1.06 | locus YDL101C, strain DUN1, active compounds read low 1 | locus YDL134C, strain PPH21, active compounds read low 0.994 | locus YDL185W, strain tfp1, active compounds read low 0.941 | locus YDL192W, strain arf1, active compounds read low 0.978 | locus YDR001C, strain nth1, active compounds read low 0.983 | locus YDR069C, strain doa4, active compounds read low 0.984 | locus YDR101C, strain arx1, active compounds read low 1.02 | locus YDR137W, strain rgp1, active compounds read low 0.953 | locus YDR159W, strain sac3, active compounds read low 0.928 | locus YDR162C, strain NBP2, active compounds read low 0.979 | locus YDR195W, strain ref2 1.02 | locus YDR297W, strain sur2, active compounds read low 0.982 | locus YDR318W, strain mcm21, active compounds read low 0.969 | locus YDR334W, strain swr1, active compounds read low 0.984 | locus YDR335W, strain msn5, active compounds read low 1.01 | locus YDR363W, strain ESC2, active compounds read low 0.998 | locus YDR388W, active compounds read low 0.989 | locus YDR392W, strain spt3, active compounds read low 0.871 | locus YDR502C, strain sam2, active compounds read low 1 | locus YEL003W, strain gim4, active compounds read low 1 | locus YEL037C, strain rad23, active compounds read low 0.987 | locus YEL061C, strain CIN8 (second series), active compounds read low 0.996 | locus YEL061C, strain CIN8, active compounds read low 1 | locus YER002W, strain NOP16, active compounds read low 0.992 | locus YER015W, strain faa2, active compounds read low 0.966 | locus YER016W, strain bim1, active compounds read low 0.974 | locus YER110C, active compounds read low 0.957 | locus YER111C, strain swi4, active compounds read low 0.979 | locus YER155C, strain BEM2 (second series), active compounds read low 0.986 | locus YER155C, strain BEM2, active compounds read low 0.994 | locus YER167W, strain BCK2, active compounds read low 1 | locus YFR010W, strain ubp6, active compounds read low 1 | locus YGL078C, strain dbp3, active compounds read low 0.99 | locus YGL086W, strain mad1, active compounds read low 1.01 | locus YGL167C, strain pmr1, active compounds read low 0.991 | locus YGL173C, strain kem1, active compounds read low 1.01 | locus YGL227W, strain vid30, active compounds read low 1 | locus YGL240W, strain doc1, active compounds read low 0.995 | locus YGL248W, strain PDE1, active compounds read low 1.02 | locus YGL253W, strain hxk2, active compounds read low 0.984 | locus YGR078C, strain PAC10, active compounds read low 1.02 | locus YGR135W, strain pre9, active compounds read low 0.958 | locus YGR229C, strain SMI1, active compounds read low 1.01 | locus YGR252W, strain gcn5, active compounds read low 1.03 | locus YHR013C, strain ard1, active compounds read low 0.964 | locus YHR027C, strain rpn1, active compounds read low 1.01 | locus YHR030C, strain SLT2, active compounds read low 0.982 and 1.04 | locus YHR079C, strain IRE1 (second series), active compounds read low 0.974 | locus YHR079C, strain IRE1, active compounds read low 1.04 | locus YHR094C, strain hxt1, active compounds read low 0.979 | locus YHR129C, strain ARP1, active compounds read low 0.987 | locus YHR142W, strain chs7, active compounds read low 0.966 | locus YHR200W, strain rpn10, active compounds read low 0.955 | locus YIL066C, strain RNR3, active compounds read low 1.02 | locus YIL073C, strain SPO22, active compounds read low 0.868 | locus YIL125W, strain kgd1, active compounds read low 0.984 | locus YIR030C, strain dcg1, active compounds read low 0.961 | locus YJL092W, strain hpr5, active compounds read low 0.997 | locus YJL095W, strain BCK1 (second series), active compounds read low 0.978 | locus YJL095W, strain BCK1, active compounds read low 1.05 and 1.01 | locus YJL115W, strain asf1, active compounds read low 0.98 | locus YJL129C, strain trk1, active compounds read low 0.942 | locus YJL134W, strain LCB3, active compounds read low 0.991 | locus YJL154C, strain vps35, active compounds read low 0.982 | locus YJL164C, strain tpk1, active compounds read low 0.985 | locus YJL166W, strain qcr8, active compounds read low 0.999 | locus YJL168C, strain set2, active compounds read low 0.978 | locus YJL187C, strain SWE1 (second series), active compounds read low 1.03 | locus YJR043C, strain POL32, active compounds read low 1.03 | locus YJR066W, strain TOR1, active compounds read low 0.965
